# Data as given in ChEMBL document CHEMBL3988442, “University of Dundee, Small-Polar-MMV Screening Library” (2021).
# Among all 48,000 compounds or so, about 13,000 (27%) showed an effect of 50% or more. This is one part of the list.
# Tested on: Wolbachia pipientis
# Assay: Anti-Wolbachia Cell-Based Screen
# Type: functional
# Set-up: scale not given: in the data most compounds retested in dose-response had high values
# Conditions: 5 µM
row,SMILES,Percent Effect
1,CC(C)CCN1CCN(Cc2nc(C(C)C)no2)CC1,-7.959%
2,CC(c1cc(F)ccc1F)N(C)CCS(=O)(=O)CCC(N)=O (stereo unspecified),-2.852%
3,Cc1noc([C@H]2C[C@H]3OCC[C@H]3N(S(C)(=O)=O)C2)n1,101.7%
4,CCc1nccn1CCCNC(=O)CN1CCN(c2ncccn2)CC1,-11.95%
5,CS(=O)(=O)NC[C@]12COC[C@H]1CN(C(=O)c1cnccn1)C2,-1.744%
6,CNC(=O)C1(C)CCCN1Cc1cnn(C)c1C (stereo unspecified),106.7%
7,COc1ccc(OCCN(C)S(=O)(=O)N2CCOCC2)cc1,-3.974%
8,O=C(c1cccs1)N1CCC(O)(CN2CCc3ccccc3C2)C1 (stereo unspecified),-8.795%
9,Cc1nc(COC[C@@]23CCC[C@@H]2CN(Cc2nccs2)C3)cs1.O=C(O)C(F)(F)F,8.352%
10,CC(C)Oc1ncnc2c1CCN(Cc1ccc(F)cc1)CC2.O=C(O)C(F)(F)F,2.897%
11,Cc1ccc(-c2ncc(C(=O)N3CCN4CCCCC4C3)c(O)n2)cc1 (stereo unspecified),8.265%
12,Cc1noc(C)c1C(=O)NCCN1CCN(c2ccccc2)CC1,7.051%
13,Cc1cnc(C(=O)N2C[C@@H]3CN(CC4CCCC4)CCO[C@@H]3C2)cn1.O=C(O)C(F)(F)F,-8.351%
14,COc1ccc(NC(=O)CNc2cccc3c2CCCC3)c(OC)c1,-2.331%
15,Cc1cc(NC(=O)NCCc2ccc3c(c2)OCCO3)n(C)n1,-3.946%
16,CN(Cc1nccn1C)S(=O)(=O)Cc1cccc(C#N)c1,6.063%
17,CN(C)C(=O)COCc1cncc2c1CCN(Cc1ccccn1)C2.O=C(O)C(F)(F)F.O=C(O)C(F)(F)F,86.2%
18,O=C(NCC(O)c1cccs1)c1ccco1 (stereo unspecified),-9.342%
19,COc1ccc(C)cc1CN(C)Cc1nc2c(cnn2C)c(=O)[nH]1,-1.165%
20,CC(C)N(C)[C@@H]1CCN(Cc2ccoc2)[C@H]1Cc1ccccc1,-14.75%
21,CC(=O)N1CCO[C@@H]2CN(Cc3cccc(Cl)c3)C[C@@H]2C1.O=C(O)C(F)(F)F,105.7%
22,CCc1nc(CCNc2ncccn2)sc1C,-26.63%
23,CC(=O)N1CCC(Cc2nccnc2-c2ccnn2C)CC1,105.5%
24,O=C1OCCC1N1CCN(c2ccc(O)cc2)CC1 (stereo unspecified),4.942%
25,COc1ccccc1C(NC(=O)C1CCC1)c1noc(C)n1 (stereo unspecified),-10.07%
26,O=C(NCc1ccc(-n2cncn2)nc1)c1cc(Cl)ccn1,100.5%

row,SMILES,Percent Effect
1,O=C(C1CCOCC1)N1CCN(CC2CC2)c2ncccc2C1,-9.379%
2,O=C(CCc1ccc(Br)cc1)NCCc1nnc[nH]1,7.079%
3,Cc1ccccc1N1CCCN(C(=O)CC2CN(C(C)C)CCO2)CC1 (stereo unspecified),116.5%
4,CN(C)C(=O)C1CCC2(CCN(C(=O)Nc3ccccc3)CC2)O1 (stereo unspecified),111.7%
5,Cc1cnn(CC2CCCCN2Cc2nnc(-c3ccco3)o2)c1 (stereo unspecified),2.932%
6,Cc1ccc(CN2C[C@H](N3CCOCC3)[C@@H]3OCCC[C@@H]32)o1.O=C(O)C(F)(F)F.O=C(O)C(F)(F)F,-1.951%
7,COc1ccccc1[C@@H]1CN(Cc2cnn(C)c2C)C[C@H]1C(=O)O,-12.3%
8,Cc1noc(C)c1CN1CCn2cc(CN3CCCC3)nc2C1.O=C(O)C(F)(F)F.O=C(O)C(F)(F)F,117.4%
9,CC(=O)N(CCc1ccccc1)CC(=O)NC(C)(C)C#N,-33.05%
10,CCNc1ncc(C(=O)NCC2OCCc3ccccc32)cn1 (stereo unspecified),-9.42%
11,CCc1cccc(OCCn2cccc(C#N)c2=O)c1,-12.24%
12,NC(=O)COc1ccc(C(=O)NCCc2ccco2)cc1,-0.9721%
13,CC(CN(C)C)Nc1nc(O)cc(Cc2ccccc2F)n1 (stereo unspecified),94.63%
14,CCN1CCC(NC(=O)CN2CCCC2Cn2nc(C)cc2C)CC1 (stereo unspecified),-4.017%
15,CC1CN(c2ncccc2C(=O)N[C@@H]2CCCc3ccccc32)CCN1 (stereo partly specified),127.7%
16,Cc1cc(CCC(=O)N(C)C)nc(C2CCCCN2)n1.Cl.Cl (stereo unspecified),123.4%
17,O=C(CSC1CCCC1)N1CCN(c2ccc(-n3cncn3)nn2)CC1,20.49%
18,COCCCNc1c(-c2ccc(Cl)cc2)c(=O)c1=O,75.4%
19,Nc1nccnc1C(=O)N1CCN(CCOc2ccccc2)CC1,-15.87%
20,CCN1CCC2(CC1)CC(NC(=O)c1c[nH]cn1)c1ccccc1O2 (stereo unspecified),-7.488%
21,COCCC(=O)N1CCOCC(Cc2ccc3c(ccn3C)c2)C1 (stereo unspecified),165.7%
22,CCCc1n[nH]c(C2CN(C(=O)c3cc(C4CC4)on3)CCO2)n1 (stereo unspecified),114.4%
23,OC1(CNc2ccc(Br)cn2)CCC1,-10.9%
24,Cc1nc(C2CCCN2Cc2cc(Cl)c3c(c2)OCCCO3)no1 (stereo unspecified),-4.62%
25,COCC(c1ccccn1)N(C)C(=O)c1cc(-c2ccc(O)cc2)n[nH]1 (stereo unspecified),-10.51%
